{"source": "PubChem BioAssay (NCI)", "note": "The panel holds about 83,000 compounds, 20% with a hit somewhere; the sample as a whole holds those more often.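 A percent growth of 40 corresponds to 60% growth inhibition; 0 means no net growth; -100 means all cells died. Active threshold: below 10.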 Unmarked numbers belong to inactive results. Activity calls are given as the source filed them."}
{"system": "MDA-MB-468 breast", "experiment": "NCI-60 one-dose screen, 48 h (100 = growth as untreated, 0 = no growth, -100 = all killed)", "settings": "10 µM unless noted"}
{"compound": "Cc1cccc(-c2cn3ccnc3c(-c3ccc4ncn(Cc5ccccc5)c4c3)n2)c1", "growth": "83.4%"}
{"compound": "O=C1NC2(Nc3ccccc31)C(=O)Nc1c(Cl)cc(Cl)cc12", "note": "(centres undefined)", "growth": "112%"}
{"compound": "Cc1ccc(CNc2c3ccccc3nc3cc(NC(=O)CCN4CCCC4)ccc23)cc1", "growth": "-29.3% (active)"}
{"compound": "CN(C)C/C=C/C(=O)Nc1cc2c(Nc3ccc(F)c(Cl)c3)ncnc2cc1O[C@H]1CCOC1", "growth": "-40.5% (active)"}
{"compound": "COc1ccc(-c2nn(-c3cccc(NC(=O)c4cc(C(F)(F)F)cc(C(F)(F)F)c4)c3)cc2-c2ccncc2)cc1Cl", "growth": "61.4%"}
{"compound": "O=S(=O)(O)c1ccc(O)c(C2CCCCC2)c1", "growth": "103%"}
{"compound": "C/C(=N/Nc1nc2ccccc2n1C)c1ccccn1", "growth": "-41.9% (active)"}
{"compound": "COC(=O)CCC(=O)c1ccccc1", "growth": "115%"}
{"compound": "C#Cc1cccc(Nc2nc3cc([N+](=O)[O-])ccc3nc2Nc2ccc(O)cc2)c1", "growth": "27.1%"}
{"compound": "CC12CCC3C(CCC4CC(=O)/C(=C\\O)CC43C)C1CCC(=O)O2", "note": "(centres undefined)", "growth": "108%"}
{"compound": "COc1ccc(N/N=C/c2c(-c3ccc(S(C)(=O)=O)cc3)nc3ccccn23)cc1", "growth": "58.2%"}
{"compound": "COCCOCCOCc1n(Cc2ccc3ccccc3n2)c2ccccc2[n+]1Cc1ccc2ccccc2c1", "growth": "-50.1% (active)"}
{"compound": "Clc1ccc2c(NC3CCC(NC4CCCCC4)CC3)ccnc2c1", "note": "(centres undefined)", "growth": "-7.22% (active)"}
{"compound": "COc1cc2c3c(c1O)-c1ccccc1[C@@H]1OC(=O)N(CC2)[C@H]31", "growth": "90%"}
{"compound": "c1ccc(-c2nc(N3CCCNCC3)c3nc(-c4ccccc4)oc3n2)cc1", "growth": "-52.9% (active)"}
{"compound": "CCOC(=O)c1ccc2c(c1)c1c(C)c3cccnc3c(C)c1n2C", "growth": "64.4%"}
{"compound": "CCSc1sc(-c2ccc(C)cc2)nc1[P+](c1ccccc1)(c1ccccc1)c1ccccc1", "growth": "-61.4% (active)"}
{"compound": "N#CC1=C(N)Oc2c(sc3c(Br)cccc23)C1c1ccc(Cl)cc1", "note": "(centres undefined)", "growth": "1.22% (active)"}
{"compound": "CC(C)(C)n1cc(-c2ccnc(NCCCNS(=O)(=O)c3ccccc3)c2)c(-c2ccccc2)n1", "growth": "25.1%"}
{"compound": "O=[N+]([O-])c1cc(/C=N/Nc2nc(N/N=C/c3ccc(Cl)c([N+](=O)[O-])c3)nc(N3CCCCC3)n2)ccc1Cl", "growth": "68.8%"}
{"compound": "O=C(Nc1nc2ccc(O)cc2s1)c1cccc(C(F)(F)F)c1", "growth": "84.6%"}
{"compound": "CCc1cc2n(n1)-c1ncc(C(=O)OC)cc1Oc1ccccc1-2", "growth": "95.2%"}
{"compound": "O=c1oc2ccc([N+](=O)[O-])cc2cc1Br", "growth": "101%"}
{"compound": "CN(C)CCNC(=O)c1ccc(-c2nc3ccc4[nH]ncc4c3c3c2CCC3)cc1", "growth": "-55.3% (active)"}
{"compound": "NC(=O)CN1CCN(c2ccccc2Cl)CC1", "growth": "108%"}
{"compound": "O=CN1N=C(c2ccc(Nc3ccnc4cc(Cl)ccc34)cc2)CC1c1ccc(Cl)cc1", "note": "(centres undefined)", "growth": "-0.669% (active)"}
{"compound": "O=C(O)CCCCCCCCCCCCCCC(=O)O", "growth": "95.6%"}
{"compound": "Clc1cnc(Nc2ccc(OCCN3CCCC3)cc2)nc1NCc1ccco1", "growth": "16.6%"}
{"compound": "NNc1nnc2nc(Nc3ccccc3)nc(Nc3ccc(S(N)(=O)=O)cc3)n12", "growth": "126%"}
{"compound": "CCN1CCC2(CC1)NC(=O)c1c(c3ccc(Cl)c(Cl)c3n1C)C2C#N", "note": "(centres undefined)", "growth": "-16.3% (active)"}
{"compound": "COc1ccc(C(=O)c2cc(OC)c(OC)c(OC)c2)cc1/C=C/C(=O)c1cc(OC)c(OC)c(OC)c1", "growth": "73%"}
{"compound": "NS(=O)(=O)c1ccc(N2N=C(c3cccs3)CC2c2ccccc2O)cc1", "note": "(centres undefined)", "growth": "21.1%"}
{"compound": "COc1cccc(/C=C2\\SC(N3CCN(c4ccccn4)CC3)=NC2=O)c1", "growth": "101%"}
{"compound": "Cc1ccc(SCN2CCN(c3cccc(Cl)c3)CC2)cc1", "growth": "115%"}
{"compound": "CS(=O)(=O)c1ccc(/C=C\\C(=O)O)cc1", "growth": "93.6%"}
{"compound": "Cc1nc(-n2[nH]c(=O)ccc2=O)sc1N=Nc1ccccc1", "growth": "93.8%"}
{"compound": "O=C(/C=C\\c1cc(Br)ccc1O)/C=C/c1cc(Br)ccc1O", "growth": "-65% (active)"}
{"compound": "CC(C)OCC1CO1", "note": "(centres undefined)", "growth": "108%"}
{"compound": "Cc1cc([C@@H](C)Nc2ccccc2C(=O)O)c2nc(N3CCOCC3)cc(=O)n2c1", "growth": "9.76% (active)"}
